The full ranking holds about 2,900 compounds; the median of “IRF Lucia reporter activity, fold change vs agonist alone” is about 0.9, and the highest 2% start at about 2.8. Many of the other results were omitted from the sample, so the highest values are more common in it than they were.
Legend:
RAW-Dual [1] = experiment: IRF Lucia reporter activity, fold change vs agonist alone; cytotoxicity flag (confluency mask): not cytotoxic; higher = enhanced IRF activity
In short: (§1)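 Supernatant from RAW-Dual macrophages was read after 20 hours for IRF by QuantiLuc luminescence and for NF-κB by QuantiBlue absorbance at 620 nm. The cells (50,000 cells/well in DMEM, 384-well plates, 37 °C, 5% CO2) had received 50 nL of library stock by pin tool and, 1 h later, a PRR agonist. Reporter activity is expressed relative to agonist-alone wells as fold change, and wells were flagged cytotoxic if IncuCyte confluency was under 70% of agonist controls in both mask sets.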

RAW-Dual [2] = experiment: IRF Lucia reporter activity, fold change vs agonist alone; higher = enhanced IRF activity; conditions: agonist: MPLA (TLR4) […]
In short: as §1

RAW-Dual [3] = experiment: IRF Lucia reporter activity, fold change vs agonist alone; cytotoxicity flag (confluency mask): cytotoxic (confluency <70% of control); higher = enhanced IRF activity
In short: as §1

[4] = agonist: 3'3'-cGAMP (STING) 10 ug/mL
[5] = library stock concentration (final ~1000-fold dilution): 10 mM, cytotoxicity flag (confluency mask): not cytotoxic

CS(=O)(=O)O.Cc1ccc(N(CC2=NCCN2)c2cccc(O)c2)cc1 (library stock concentration (final ~1000-fold dilution): 10 mM)
IRF Lucia reporter activity (RAW-Dual [1]; [4]): 0.803 | IRF Lucia reporter activity (RAW-Dual [1]; agonist: LPS (TLR4) 0.1 ug/mL): 0.89

CS(=O)(=O)O.Cc1ccc(N(CC2=NCCN2)c2cccc(O)c2)cc1
IRF Lucia reporter activity (RAW-Dual [2]; [5]): 0.907

C[N+](C)(C)NCCC(=O)O
IRF Lucia reporter activity (RAW-Dual [2]; library stock concentration (final ~1000-fold dilution): 10 mM water, cytotoxicity flag (confluency mask): not cytotoxic): 1.25

C[N+](C)(C)NCCC(=O)O (library stock concentration (final ~1000-fold dilution): 10 mM water)
IRF Lucia reporter activity (RAW-Dual [1]; [4]): 1.05 | IRF Lucia reporter activity (RAW-Dual [1]; agonist: LPS (TLR4) 0.1 ug/mL): 0.979

C[C@@H]1O[C@@H](O[C@H]2C(=O)c3c(O)cc(O)cc3O[C@@H]2c2ccc(O)cc2)[C@H](O)[C@H](O)[C@H]1O (library stock concentration (final ~1000-fold dilution): 10 mM)
IRF Lucia reporter activity (RAW-Dual [1]; [4]): 0.228 | IRF Lucia reporter activity (RAW-Dual [1]; agonist: LPS (TLR4) 0.1 ug/mL): 1.17

COc1nc2ccc(Br)cc2cc1C(c1ccccc1)C(O)(CCN(C)C)c1cccc2ccccc12.O=C(O)/C=C/C(=O)O (centres undefined) (library stock concentration (final ~1000-fold dilution): 10 mM)
IRF Lucia reporter activity (RAW-Dual [1]; [4]): 0.888 | IRF Lucia reporter activity (RAW-Dual [1]; agonist: LPS (TLR4) 0.1 ug/mL): 0.812

COc1nc2ccc(Br)cc2cc1C(c1ccccc1)C(O)(CCN(C)C)c1cccc2ccccc12.O=C(O)/C=C/C(=O)O (centres undefined)
IRF Lucia reporter activity (RAW-Dual [2]; [5]): 0.751

CNCc1ccc(C)c(NC(=O)c2ccc(Nc3nc(-c4ccccc4)c4ccccc4n3)cc2)c1
IRF Lucia reporter activity (RAW-Dual [2]; [5]): 1.01

CC(=O)Nc1ccc(C(=O)Nc2ccccc2N)cc1
IRF Lucia reporter activity (RAW-Dual [2]; [5]): 0.418

CNCc1ccc(C)c(NC(=O)c2ccc(Nc3nc(-c4ccccc4)c4ccccc4n3)cc2)c1 (library stock concentration (final ~1000-fold dilution): 10 mM)
IRF Lucia reporter activity (RAW-Dual [1]; [4]): 0.995 | IRF Lucia reporter activity (RAW-Dual [1]; agonist: LPS (TLR4) 0.1 ug/mL): 1.04

Cc1cc(Nc2ccc(NC(=O)c3ccc(Nc4ccnc5ccccc45)cc3)cc2)nc(N)n1
IRF Lucia reporter activity (RAW-Dual [2]; [5]): 3.15

CC(=O)Nc1ccc(C(=O)Nc2ccccc2N)cc1 (library stock concentration (final ~1000-fold dilution): 10 mM)
IRF Lucia reporter activity (RAW-Dual [1]; [4]): 0.557 | IRF Lucia reporter activity (RAW-Dual [1]; agonist: LPS (TLR4) 0.1 ug/mL): 0.424

Cc1cc(Nc2ccc(NC(=O)c3ccc(Nc4ccnc5ccccc45)cc3)cc2)nc(N)n1 (library stock concentration (final ~1000-fold dilution): 10 mM)
IRF Lucia reporter activity (RAW-Dual [1]; [4]): 1.65 | IRF Lucia reporter activity (RAW-Dual [1]; agonist: LPS (TLR4) 0.1 ug/mL): 2.84

CCN(CC)CCCC(C)Nc1c2ccc(Cl)cc2nc2ccc(OC)cc12.Cl.Cl (centres undefined) (library stock concentration (final ~1000-fold dilution): 10 mM)
IRF Lucia reporter activity (RAW-Dual [3]; [4]): 0.643 | IRF Lucia reporter activity (RAW-Dual [3]; agonist: LPS (TLR4) 0.1 ug/mL): 0.0599

CCN(CC)CCCC(C)Nc1c2ccc(Cl)cc2nc2ccc(OC)cc12.Cl.Cl (centres undefined)
IRF Lucia reporter activity (RAW-Dual [2]; library stock concentration (final ~1000-fold dilution): 10 mM, cytotoxicity flag (confluency mask): cytotoxic (confluency <70% of control)): 0.84

C/C(O)=C(\C#N)C(=O)Nc1ccc(C(F)(F)F)cc1 (library stock concentration (final ~1000-fold dilution): 10 mM)
IRF Lucia reporter activity (RAW-Dual [1]; [4]): 1.69 | IRF Lucia reporter activity (RAW-Dual [1]; agonist: LPS (TLR4) 0.1 ug/mL): 3.04

C/C(O)=C(\C#N)C(=O)Nc1ccc(C(F)(F)F)cc1
IRF Lucia reporter activity (RAW-Dual [2]; [5]): 1.97

Cc1oncc1C(=O)Nc1ccc(C(F)(F)F)cc1 (library stock concentration (final ~1000-fold dilution): 10 mM)
IRF Lucia reporter activity (RAW-Dual [1]; [4]): 1.08 | IRF Lucia reporter activity (RAW-Dual [1]; agonist: LPS (TLR4) 0.1 ug/mL): 1.39

CC(=O)Oc1cc(C(F)(F)F)ccc1C(=O)O (library stock concentration (final ~1000-fold dilution): 10 mM)
IRF Lucia reporter activity (RAW-Dual [1]; [4]): 1.03 | IRF Lucia reporter activity (RAW-Dual [1]; agonist: LPS (TLR4) 0.1 ug/mL): 0.337

Cc1oncc1C(=O)Nc1ccc(C(F)(F)F)cc1
IRF Lucia reporter activity (RAW-Dual [2]; [5]): 1.62

CC(=O)Oc1cc(C(F)(F)F)ccc1C(=O)O
IRF Lucia reporter activity (RAW-Dual [2]; [5]): 1.04

CC1CCC2C(C)C(OC(=O)CCC(=O)O)OC3OC4(C)CCC1C32OO4 (centres undefined)
IRF Lucia reporter activity (RAW-Dual [2]; [5]): 0.737

CC1CCC2C(C)C(OC(=O)CCC(=O)O)OC3OC4(C)CCC1C32OO4 (centres undefined) (library stock concentration (final ~1000-fold dilution): 10 mM)
IRF Lucia reporter activity (RAW-Dual [1]; [4]): 0.638 | IRF Lucia reporter activity (RAW-Dual [1]; agonist: LPS (TLR4) 0.1 ug/mL): 0.706

COc1ccc(CCc2nc3cc(-c4c(C)noc4C)ccc3n2CC(C)N2CCOCC2)cc1Cl (centres undefined)
IRF Lucia reporter activity (RAW-Dual [2]; [5]): 0.203

COc1ccc(CCc2nc3cc(-c4c(C)noc4C)ccc3n2CC(C)N2CCOCC2)cc1Cl (centres undefined) (library stock concentration (final ~1000-fold dilution): 10 mM)
IRF Lucia reporter activity (RAW-Dual [1]; [4]): 0.452 | IRF Lucia reporter activity (RAW-Dual [1]; agonist: LPS (TLR4) 0.1 ug/mL): 0.421

COC1=CC(c2cc3ccccc3[nH]2)=N/C1=C\c1[nH]c(C)cc1C.CS(=O)(=O)O (library stock concentration (final ~1000-fold dilution): 10 mM)
IRF Lucia reporter activity (RAW-Dual [1]; [4]): 0.38 | IRF Lucia reporter activity (RAW-Dual [1]; agonist: LPS (TLR4) 0.1 ug/mL): 3.87

Cc1cc(C)c(/C=C2\C(=O)Nc3ccccc32)[nH]1
IRF Lucia reporter activity (RAW-Dual [2]; [5]): 0.781

Cc1cc(C)c(/C=C2\C(=O)Nc3ccccc32)[nH]1 (library stock concentration (final ~1000-fold dilution): 10 mM)
IRF Lucia reporter activity (RAW-Dual [1]; [4]): 0.77 | IRF Lucia reporter activity (RAW-Dual [1]; agonist: LPS (TLR4) 0.1 ug/mL): 0.578

COC1=CC(c2cc3ccccc3[nH]2)=N/C1=C\c1[nH]c(C)cc1C.CS(=O)(=O)O
IRF Lucia reporter activity (RAW-Dual [2]; [5]): 5.45

Reference: the supplement of paper PMC10037445
